Screening results as filed in PubChem BioAssay.
An excerpt weighted towards active compounds, which were near 21% of everything screened.
Cycloheximide cs = Cycloheximide Counterscreen for Small Molecule Inhibitors of Shiga Toxin; cell reporter, cycloheximide protein synthesis inhibition counterscreen; max response, %; 300,000 tested, 12% active; AID 2314, 2010; in the data active = max response mostly above about 13%, no sharp cut-off; inactive = mostly below about 14%; note: read at 38.3 µM for the half of the compounds with a filed dose
Pf growth 48h = Primary qHTS for delayed death inhibitors of the malarial parasite plastid, 48 hour incubation; P. falciparum luciferase growth in erythrocytes, 48 h; AID 504832, 2011; Potency, µM (doses to about 28.7 µM), most hits filed as inhibitors; 310,000 tested, 5.9% active
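Cell-based growth assay: transgenic P. falciparum expressing firefly luciferase, cultured in red cells within RPMI 1640 containing 0.5% w/v Albumax, 24 mM bicarbonate and gentamycin. A drop in luciferase activity indicates inhibition.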
Shiga inhibitor = A qHTS for Small Molecule Inhibitors of Shiga Toxin; Vero cells, Shiga toxin protein synthesis inhibition reporter; 290,000 tested, 9.2% active; inhibition, % at 38.7 µM; in the data active = inhibition mostly above about 28%, no sharp cut-off; inactive = mostly below about 43%
NS1 inh = qHTS Assay for Inhibitors of Influenza NS1 Protein Function. 270,000 tested, 0.4% active. Potency, µM (doses to about 46.1 µM). AID 2326, 2010; calls by dose curve; note: actives are rising curves; nearly all actives have a fitted effect of over 50% in size
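S. cerevisiae expressing influenza A NS1, grown in glucose, washed, then diluted 1:100 into pH 6.0 -URA galactose medium with 23 nl compound. Growth recovery read as OD600; NS1-free strain serves as control.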
Pf growth 96h = Primary qHTS for delayed death inhibitors of the malarial parasite plastid, 96 hour incubation | P. falciparum luciferase reporter growth, 96 h | 320,000 tested, 6.9% active | Potency, µM (titrated, usually from 28.7 µM), actives largely listed as inhibitors | AID 504834, 2011
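Two parasite generations (96 h, 37 C, 5% CO2) of compound exposure in infected erythrocytes (0.05% parasitemia, 2% hematocrit). Luciferase-reporter P. falciparum; decreased luminescence indicates inhibited growth, aimed at apicoplast-acting delayed death.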
Hits are given with their value; i = inactive; ? = inconclusive; nt = not tested or not shown; [ ] = another dose, or the depositor's remark. Unless noted, calls come from the whole dose curve; as a rule, active = well fitted inhibition curve with a large enough effect; inconclusive = small, poorly fitted or top-dose-only effect, or another doubt; inactive = no such curve, though single readings can be large or run the other way.

SMILES | Cycloheximide cs | Pf growth 48h | Shiga inhibitor | NS1 inh | Pf growth 96h
CC(C)(C)c1ccc(NC(=O)Nc2ccc(F)cc2)cc1 | 42 | ? | 68 | i | i
CCN(CC)c1cc(C)c(C#N)c2nc3ccccc3n12 | i | 5.9µM | i | i | ?
Cc1c(O)c(CN2CCCCC2)cc2c1oc(=O)c1ccccc12 | i | 0.33µM | i | i | 0.47µM
CN1CCN(c2ccc(NC(=O)c3sc4ccccc4c3Cl)cc2)CC1 | 43 | i | 82 | nt | i
COc1ccc(S(=O)(=O)N2CCCC(C(=O)NCCc3ccccc3)C2)cc1 (stereo not given) | i | i | i | i | i
Cn1c(=O)c(C(=O)NNC(=O)c2ccccc2Br)c(O)c2ccccc21 | i | i | i | i | 2.1µM
Cc1cc(N=Nc2ccc(Cl)cc2)cc(CN2CCOCC2)c1O | i | 4.7µM | i | i | 2.3µM
O=C(c1ccccc1)C1CN(Cc2ccccc2)CCC1(O)c1ccccc1 (stereo not given) | i | ? | i | i | i
COc1ccc(-n2nc3c(c2NC(=O)C2CC(=O)N(c4ccccc4)C2)CS(=O)(=O)C3)cc1 (stereo not given) | i | i | i | i | i
Cc1noc(C)c1-c1ccc2ncnc(NC3CCCc4ccccc43)c2c1 (stereo not given) | i | nt | i | nt | nt
Cc1ccccc1CS(=O)(=O)CC(O)CN1CCCC1=O (stereo not given) | i | i | i | i | i
CCCCn1c(-c2ccccc2)nnc1-c1ccccc1 | i | ? | i | i | i
CC(=O)Nc1nc(C)cs1 | i | ? | i | nt | i
CC(C)OC(=O)c1c(N)sc2c1CCCC2 | nt | nt | nt | i | nt
COC(=O)c1c(NC(C)=O)sc(C(=O)Nc2ccccc2)c1C | i | i | i | i | i
CN(Cc1cccnc1)C(=O)c1ccc2nc(Cc3ccccc3F)oc2c1 | 43 | i | 61 | i | i
CCOC(=O)Cn1nc(C)c(-c2ccccc2)c1N | i | i | i | i | i
O=C(O)c1ccc(Cl)c(NCc2cccnc2)c1 | i | i | nt | i | i
COC(=O)c1cccc(NC(=O)C2COc3ccccc3O2)c1C (stereo not given) | i | i | i | i | i
CCCCCCCN1C2=NCCN2c2ccccc21 | i | ? | i | i | ?
CCOC(=O)c1[nH]c2ccccc2c1NC(=O)c1ccc(S(=O)(=O)N2CCCC2)cc1 | i | ? | i | i | 11.7µM
CCOc1cc(/C=C2\SC(=O)N(c3ccc(O)cc3)C2=O)ccc1O | 9.3 | i | 49.9 | i | i
Oc1ccc(CCNc2c3ccccc3nc3ccccc23)cc1O | i | 13.1µM | nt | i | 3.29µM
CC(=O)NC(=S)Nc1ccccc1N1CCCCC1 | i | ? | i | i | i
CCOC(=O)N1CCN(c2ccc3nnnn3n2)CC1 | i | nt | i | i | 2.1µM
SMILES | Cycloheximide cs | Pf growth 48h | Shiga inhibitor | NS1 inh | Pf growth 96h
CS(=O)(=O)N(CC(=O)NCc1cccnc1)C1CCCCC1 | i | i | i | i | i
O=c1c2c3c(sc2nc2n1CCCC2)CCCCC3 | 44 | i | i | i | nt
COc1ccccc1OC(C)C(=O)Nc1ccc2c(c1)OCCO2 (stereo not given) | 19 | i | i | i | i
COc1ccc(NC(=O)c2ccc(C(=O)Nc3ccc(OC)cc3OC)cc2)c(OC)c1 | i | i | i | nt | ?
Cc1cc(S(=O)(=O)N2CCCCC2CCNC(=O)C(=O)NCc2cccnc2)ccc1F (stereo not given) | nt | ? | nt | nt | 13.1µM
CCOC(=O)C(C)Sc1nnc(-c2ccccc2O)n1-c1ccc(C)cc1 (stereo not given) | i | ? | i | i | ?
CCN(CC)c1c([N+](=O)[O-])c(=O)n(CC)c2ccccc12 | i | 13µM | i | i | ?
Nc1nc(SCc2ccccc2[N+](=O)[O-])c2[nH]cnc2n1 | nt | nt | nt | i | nt
Cc1ccc(OCCOc2cccc(C=C3C(=O)NC(=O)NC3=O)c2)cc1 | 62 | i | 93 | i | i
CC(C(=O)Nc1cccc(Br)c1)c1ccc([N+](=O)[O-])cc1 (stereo not given) | i | 10µM | i | i | ?
CCN(CC)c1ccc2cc(C(C)=O)c(=O)oc2c1 | i | i | 80 | i | i
Cc1nc2ccc3nc(NC(=O)c4ccco4)sc3c2s1 | nt | nt | nt | i | nt
O=C(CN1CCOCC1)Nc1ccc(-c2nc3ccccc3[nH]2)cc1 | 26.6 | i | 75.9 | i | i
Cc1ccc(-c2nn(-c3ccccc3)cc2/C=C/C(=O)O)o1 | 14 | i | i | i | i
CCONC(=O)Nc1ccccc1 | i | i | i | i | i
O=C(/C=C/c1ccccc1Cl)N1CCN(c2ncccn2)CC1 | i | i | i | i | i
O=C1CC(c2cccc(Br)c2)c2cc3c(cc2N1)CCC3 (stereo not given) | i | ? | i | i | ?
CC(=O)c1c(C)oc2ccc(O)c(CN3CCOCC3)c12 | i | nt | i | i | 7.38µM
Cc1ccc(CNCC(=O)Nc2ccc(C)cc2Br)cc1 | i | i | i | nt | i
O=c1c2ccccc2[nH]c(=S)n1-c1ccc2c(c1)OCO2 | i | 11.7µM | i | i | i
Cc1ccnc(NC(=O)/C=C/c2cccs2)c1 | 50 | i | 97 | i | i
N#Cc1ccc(C(=O)Nc2cc(S(=O)(=O)Nc3ccc(Cl)cc3)ccc2N2CCCCC2)cc1 | i | 13.1µM | i | i | 10.4µM
Cc1cc2nc(-c3cc(N4CCOCC4)ccc3[N+](=O)[O-])ccn2n1 | i | i | i | nt | i
CC1=CC(C)(C)[N+](C)=CN1c1ccccc1 | i | ? | i | i | 8.3µM
COc1ccc(C(=O)NC(=S)N2CCN(C)CC2)cc1Br | i | i | i | i | i[1.15 µM]
SMILES | Cycloheximide cs | Pf growth 48h | Shiga inhibitor | NS1 inh | Pf growth 96h
CCN1c2ccccc2N(C)C1(C)c1ccccc1 (stereo not given) | i | 2.6µM | i | i | i
Cc1ccc(CNC(=O)c2ccc(N3CCC4(CC3)CC(c3ccccc3)=NO4)c([N+](=O)[O-])c2)cc1 | i | ? | i | i | ?
CC(=O)c1ccc(OCCCC(=O)Nc2cc(S(=O)(=O)N3CCCCC3)ccc2C)cc1 | nt | ? | nt | nt | 13µM
COc1cc([N+](=O)[O-])ccc1NC(=O)NNC(=O)CCc1ccccc1 | i | i | i | i | i
CCOc1ccc(N2C(=O)CC(SCCN)C2=O)cc1 (stereo not given) | 30.7 | i | 76.2 | i | i
O=C(NC(=S)NNC(=O)c1cccs1)c1ccccc1 | 11.5 | i | i | i | ?
C(=N\n1cnc2ccccc21)/c1cccnc1 | 19 | nt | i | i | i
CC1(C)Cc2c(sc(NC(=O)C(C)(C)C)c2C#N)C(C)(C)N1 | i | ? | i | i | 3.29µM
C=CCNC(=O)C1CC(=O)N(c2ccc(OCC(=O)Nc3ccccc3)cc2)C1 (stereo not given) | 30.1 | i | 47.9 | i | nt
COc1ccc(C(=O)CC(=O)c2ccc(C(C)(C)C)cc2)cc1 | nt | i | nt | nt | i
CCOC(=O)CC1(NC(=O)C2CCC(=O)N(Cc3ccccc3OC)C2)CCCCC1 (stereo not given) | i | ? | i | i | ?
Cc1ccc(C)c(NC(=S)Nc2ncccc2C)c1 | 36 | i | 134 | i | ?
